KB-3-1 cytotox – kills parental KB-3-1 adenocarcinoma cells; KB-3-1 viability, CellTiter-Glo ATP luminescence, 72 h; Potency, µM (titrated, usually from 46.1 µM), actives largely listed as cytotoxic; actives 1.4% (n = 400,000); AID 1347075; also: % is scaled to controls: 0 for no effect and ±100 for the full control effect; nearly all actives have a fitted effect of over 60% in size
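72 h, 37 °C compound treatment of KB-3-1 parental cells; CellTiter-Glo added, 10 min, luminescence read. Data corrected against DMSO-only plates and normalized before curve fitting.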
TGFb inhibitor – TGF-b pathway inhibition; HepG2 CAGA-GFP TGF-b/SMAD3 reporter, GFP fluorescence, 18 h; TGF-beta stimulated, 500 pg/mL final; Potency, µM (titrated, usually from 46.1 µM), without a hit: top-dose activity, negative = inhibition, hits mostly inhibitors; actives 1.2% (n = 410,000); also: % is scaled to controls: 0 for no effect and ±100 for the full control effect; nearly all actives have a fitted effect of over 65% in size
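HEPG2 CAGA-GFP reporter cells (1000/well, DMEM with 1% FBS) received compounds, then recombinant TGF-beta at 500 pg/mL final for 18 hours at 37 degrees C. Per-cell GFP summed per well was normalised to unstimulated and stimulated DMSO controls before curve fitting.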
HT1080 IDH1KD tx – kills HT-1080 cells with IDH1 knockdown. AID 686971. HT-1080 IDH1 knockdown viability, ATP luminescence, 48 h. Potency, µM (highest dose often 46.1 µM), without a hit: at the top dose activity, negative = toxicity, actives largely listed as cytotoxic. actives 2% (n = 360,000);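 also: 0% = DMSO wells and -100% = cell-free medium wells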
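Using the IDH1-knockdown HT-1080 line run in the same batch and compound series as the NT line, viability after 48 h at 37 °C was determined by CellTiter-Glo luminescence and expressed as % activity.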
HepG2 viability – counter-screen for TGF-b inhibitors: cytotoxicity in HepG2 cells; HepG2 CAGA-GFP viability, ATP luminescence, 18 h; Potency, µM (series often up to 46.1 µM), inactives show top-dose activity change, negative = cytotoxicity, hits mostly cytotoxic; actives 0.76% (n = 410,000)
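CellTiter-Glo luminescence gave cytotoxicity after 18 hours at 37 degrees C. The cells were HepG2 CAGA-GFP in 1% FBS DMEM, stimulated with 500 pg/mL TGF-beta after compound addition. %Activity was normalised to no-cell wells (complete cell-killing) and DMSO (no toxicity), and curves were fitted and classified.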
HT1080NT lethal – kills 2HG-producing HT-1080-NT fibrosarcoma cells | actives 1.6% (n = 360,000) | Potency, µM (top dose mostly 46.1 µM), inactives show top-dose activity, negative = less viability, usual class: cytotoxic | HT-1080-NT fibrosarcoma viability, CellTiter-Glo ATP luminescence, 48 h;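 also: NT is the 2HG producing partner of a matched IDH1 knockdown line; 0% = DMSO-treated cells and -100% = media-only wells without cells; nearly all actives have a fitted effect of over 55% in size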
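A 48-hour cytotoxicity screen used HT-1080-NT cells plated 2 hours before compound delivery. ATP-based CellTiter-Glo luminescence measured viability, normalized to DMSO and no-cell controls.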
KB-V1 cytotox – kills drug-selected multidrug resistant KB-V1 cells; KB-V1 MDR cells viability, CellTiter-Glo, 72 h; Potency, µM (titrated, usually from 46.1 µM), usual class: cytotoxic; actives 3.4% (n = 400,000); AID 1347076; also: % is scaled to controls: 0 for no effect and ±100 for the full control effect; nearly all actives have a fitted effect of over 60% in size
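Cells of the MDR subline KB-V1 are plated, dosed with compound at multiple concentrations, and incubated 72 h at 37 degrees C; CellTiter-Glo is then added and luminescence read after 10 min.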
Starred values were filed as active, the others as inactive; i = inactive; ? = inconclusive; · = not tested or not shown. In the library only some 6.6% were active in any assay of this set; here they are far more common. Calls follow the shape of the dose curve; as a rule, active = well fitted curve in the direction sought with a large enough effect; inconclusive = small, poorly fitted or top-dose-only effect, or another doubt; inactive = no such curve, though single readings can be large; an effect the other way counts as inactive or inconclusive. Potency is read from the fitted curve at half-maximal effect.

SMILES	KB-3-1 cytotox	TGFb inhibitor	HT1080 IDH1KD tx	HepG2 viability	HT1080NT lethal	KB-V1 cytotox
CCOC(=O)C1=CCN(S(=O)(=O)c2ccc(C)cc2)C1c1cccc(F)c1 (centres undefined)	i	?	-5%	-25%	-2%	?
O=C(/C=C/c1ccc([N+](=O)[O-])o1)Nc1cccc([S+](=O)([O-])Nc2ccccc2F)c1	i	·	·	·	·	i
CC1(C)Cc2ccccc2C(N/N=C/c2ccc(Cl)cc2)=N1	?	?	3%	-20%	12%	15µM*
CCOC(=O)c1ccc(N2C(=O)c3n[nH]c(-c4ccco4)c3C2c2ccc(O)c(OCC)c2)cc1 (centres undefined)	i	16µM*	·	-61%	·	i
CNc1ccc(Br)cc(C(=O)/C=C/c2cccc(OC)c2OC)c1=O	i	-2%	5%	-8%	6%	i
CC(C)C[C@H](NC(=O)OC(C)(C)C)C(=O)N[C@@H](CO)[C@H](O)[C@@H]1C[C@@H]1C(=O)NC1CCCCC1	i	1%	1%	-24%	-2%	10µM*
COc1cc(SC)ccc1C(=O)NCCc1ccccc1	?	-27%	?	-20%	24%	i
C1=Cc2ccccc2/C1=C\c1ccc2c(c1)OCO2	i	-10%	·	-26%	·	i
Cc1ccccc1OCCNC(=O)CNC(=O)c1ccccc1O	i	-2%	-24%	-3%	4%	16µM*
O=C(CN1C(=O)CCSc2ccccc21)Nc1ccc2c(c1)OCO2	i	-4%	-26%	-3%	-2%	18µM*
Cc1ccc(S(=O)(=O)N2CCN(c3nc(-n4cccn4)nc4ccccc34)CC2)cc1	·	·	-21%	·	-27%	·
COC(=O)C1=CN(c2ccc3c(c2)OCO3)C(N)=C(C#N)C1c1ccc(-c2ccccc2)cc1 (centres undefined)	4.6µM*	·	3.3µM*	·	5.2µM*	3.7µM*
O=[N+]([O-])c1ccc(N2CCN(S(=O)(=O)c3ccc(Cl)c(Cl)c3)CC2)cc1NCCN1CCOCC1	i	-1%	-1%	-2%	-3%	i
O=C(Nc1ccc(Oc2ccc(NC(=O)Nc3ccc([N+](=O)[O-])cc3)cc2)cc1)Nc1ccc([N+](=O)[O-])cc1	18µM*	?	?	-15%	?	?
Cc1cn(CC(=O)NCC(c2ccccc2)c2ccccc2)c(=O)[nH]c1=O	i	-7%	-1%	-24%	5%	i
O=C(Cn1c2c(sc1=O)C1c3ccccc3OCC1CS2)Nc1ccc(Cl)c(Cl)c1 (centres undefined)	16µM*	-17%	-15%	-5%	-18%	i
COc1cc2c(cc1OC)CN(C(=O)CCC(=O)c1ccc(F)cc1)CC2	16µM*	-2%	?	7%	?	?
Cc1sc2ncn(CC(=O)N3CCN(c4ccccc4F)CC3)c(=O)c2c1S(=O)(=O)N1CCC(C)CC1	i	-28%	·	-8%	·	i
CC(=O)c1ccc(N/N=C(/C(N)=O)C2=NC(C)(C)Cc3ccccc32)cc1	i	-15%	-22%	-29%	-6%	12µM*
Cc1cccc(C)c1NC(=O)c1c(C)nn(-c2ccccc2)c1Cl	i	12%	-13%	-24%	-1%	15µM*
CC(=O)c1c(C(C)=O)c(C)n(Cc2ccc3c(c2)OCO3)c1C	13µM*	-14%	-8%	-14%	-9%	2.6µM*
CCOc1ccc(C2C(=O)N(C3CCCCC3)CC(=O)N2Cc2ccccc2OC)cc1OC (centres undefined)	·	3%	·	-4%	·	·
O=C(/C=C/c1ccccc1)Nc1ccc(Cl)cn1	18µM*	-21%	4.6µM*	-8%	?	?
CCC(C)(C)n1nnnc1C(c1cc2cc(C)ccc2[nH]c1=O)N1CCCc2ccccc21 (centres undefined)	i	3%	0%	0%	-3%	?
CN(Cc1ccccc1)C(=O)c1cccc(NC(=O)c2nsc3ccccc23)c1	i	?	·	-24%	·	i
SMILES	KB-3-1 cytotox	TGFb inhibitor	HT1080 IDH1KD tx	HepG2 viability	HT1080NT lethal	KB-V1 cytotox
O=C(CCl)c1ccc2c(c1)CCN2C(=O)C1CCCCC1	?	?	?	-25%	23µM*	i
Cc1cc(Br)cn2c(Cc3cccc(F)c3)c(-c3ccc(C#N)cc3)nc12	?	·	-22%	·	-14%	i
O=[N+]([O-])c1ccc2[nH]cc(S(=O)(=O)N3CCN(c4cccc(Cl)c4)CC3)c2c1	?	?	23µM*	-40%	21µM*	?
COc1ccccc1OCCNC(=O)c1ccccc1C	i	-11%	-20%	-4%	-12%	i
CCOc1ccc(OCC)c(NC(=O)CCc2c(C)nc3c(c2C)c(=O)n(C)c(=O)n3C)c1	i	?	·	1%	·	i
CCOC(=O)c1ccc(N2C(=O)c3n[nH]c(-c4cccs4)c3C2c2ccc(C(C)C)cc2)cc1 (centres undefined)	?	?	·	1%	·	?
O=C1OC(c2ccc(F)cc2)CC1CN1CCOCC1 (centres undefined)	i	38%	16µM*	3%	?	i
O=C(NCC1CCCO1)C(=O)NCC(c1ccco1)N1CCN(c2ccccc2)CC1 (centres undefined)	i	-4%	-17%	6%	0%	21µM*
Cc1cccc(Cn2cc3c(=O)n(CC(=O)Nc4ccc(C)c(F)c4)nc-3c3cc(F)ccc32)c1	i	-23%	·	-17%	·	i
O=C(c1cc2cc3ccc(Cl)cc3nc2o1)N1CCN(c2cccc(Cl)c2)CC1	i	-9%	·	-2%	·	?
COCCCn1c(=O)c2sccc2n2c(CCCC(=O)Nc3cc(C)cc(C)c3)nnc12	·	?	·	6%	·	·
CCC(=O)N1CCN(c2ccc(NC(=O)c3ccc([N+](=O)[O-])o3)cc2)CC1	?	?	5.2µM*	-45%	6.5µM*	?
O=C(CCl)N1CCN2C(=O)c3ccccc3C12c1ccc(Cl)cc1 (centres undefined)	?	?	8.2µM*	-54%	9.2µM*	?
O=C(CSc1nnnn1-c1ccc2c(c1)OCCO2)Nc1nc2c(s1)CCCC2	i	?	-3%	-50%	?	16µM*

From PubChem BioAssay
